# Only a selection was taken, and hits are over-represented in it overall.
# CBX7 inh: blocks human CBX7 binding to H3K27me3 peptide. 66,000 compounds, 1.1% hits. normalised signal (fraction of DMSO) (no concentration beside the values). AID 1224903. AlphaScreen His6-CBX7 / biotin-H3K27me3 peptide binding; hits give low values; in the data active means normalised signal below about 0.5
# Target sequence (O95931 whole entry, looked up): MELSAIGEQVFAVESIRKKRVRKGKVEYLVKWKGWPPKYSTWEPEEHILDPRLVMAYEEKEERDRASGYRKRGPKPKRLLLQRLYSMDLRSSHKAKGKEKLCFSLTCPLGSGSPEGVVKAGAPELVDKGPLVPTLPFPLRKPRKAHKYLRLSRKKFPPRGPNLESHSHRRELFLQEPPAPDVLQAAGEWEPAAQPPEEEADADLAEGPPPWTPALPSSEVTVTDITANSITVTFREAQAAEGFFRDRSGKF
# An asterisk follows results filed as active.
SMILES,CBX7 inh
COc1ccc2[nH]c(C)c(CCNCc3ccc(C#N)cc3)c2c1,0.26*
COc1cccc(CN2CCN(Cc3ccccc3Cl)CC2)c1,0.67
CCCCNC(=O)CN1C(=O)C(C(C)CC)N=C(c2ccccc2)c2cc(Cl)ccc21 (centres undefined),0.9
COc1ccc2[nH]c(C)c(CCNCC(C)(C)C)c2c1,1.1
CC1N=C(c2ccccc2)c2cc(Cl)ccc2N(CC(=O)Nc2ccc(N(C)C)cc2)C1=O (centres undefined),0.52
CCC(C)C1N=C(c2ccccc2)c2ccccc2NC1=O (centres undefined),0.91
CC1N=C(c2ccccc2F)c2cc(Cl)ccc2N(CC(=O)Nc2ccc(N(C)C)cc2)C1=O (centres undefined),0.27*
COc1ccc(CCNCc2cc(OC)c3c(c2)OCO3)cc1,0.97
O=c1c2ccccc2nc(/C=C\c2ccc(F)cc2)n1-c1cccc(F)c1,1
CCc1nc(CNCCc2c(C)[nH]c3ccc(OC)cc23)c(C)[nH]1,1.2
CCOC(=O)C1(c2ccccc2)CCN(CC(=O)Nc2cc(Cl)ccc2OC)CC1,1
C#CCN1CCC2=C(C1)c1c(O)cc(C(C)C(C)CCCCC)cc1OC2(C)C (centres undefined),0.65
COc1cc(NC(=O)CN2C(=O)C(C)N=C(c3ccccc3)c3ccccc32)cc(OC)c1 (centres undefined),1.1
CNc1ccc(C)cc1C(=O)c1cccc(Br)c1,0.42*
CCOC(=O)C1(c2ccccc2)CCN(CC(=O)Nc2ccc(F)cc2)CC1,1.1
CN(C)c1ccc(/C=C/c2nc3ccccc3c(=O)n2-c2ccc(Br)cc2)cc1,0.92
Cc1ccc(-n2nnnc2C2(NCCc3c(C)[nH]c4c(Cl)c(Cl)ccc34)CCCCC2)cc1,0.73
CNc1ccc(Br)cc1C(=O)c1ccccc1Cl,1.1
COc1ccc(/C=C/c2nc3ccccc3c(=O)n2-c2ccc(F)cc2Cl)cc1,1.1
Cc1ccccc1-n1nnnc1C1(NCCc2c(C)[nH]c3ccccc23)CCCCC1,0.49*

# Compound activity deposited in PubChem by Bradner/Qi Labs at DFCI.
